{"source": "PubChem BioAssay (NCATS)", "note": "Results filed as inconclusive are left out. Activity calls are given as the source filed them. Unless noted, calls come from the whole dose curve; as a rule, active = well fitted curve in the direction sought with a large enough effect; inconclusive = small, poorly fitted or top-dose-only effect, or another doubt; inactive = no such curve, though single readings can be large; an effect the other way counts as inactive or inconclusive."}
{"biological_target": "3',5'-cyclic-AMP phosphodiesterase 4B (Homo sapiens) (UniProt Q07343)", "sequence (Q07343 whole entry, looked up)": "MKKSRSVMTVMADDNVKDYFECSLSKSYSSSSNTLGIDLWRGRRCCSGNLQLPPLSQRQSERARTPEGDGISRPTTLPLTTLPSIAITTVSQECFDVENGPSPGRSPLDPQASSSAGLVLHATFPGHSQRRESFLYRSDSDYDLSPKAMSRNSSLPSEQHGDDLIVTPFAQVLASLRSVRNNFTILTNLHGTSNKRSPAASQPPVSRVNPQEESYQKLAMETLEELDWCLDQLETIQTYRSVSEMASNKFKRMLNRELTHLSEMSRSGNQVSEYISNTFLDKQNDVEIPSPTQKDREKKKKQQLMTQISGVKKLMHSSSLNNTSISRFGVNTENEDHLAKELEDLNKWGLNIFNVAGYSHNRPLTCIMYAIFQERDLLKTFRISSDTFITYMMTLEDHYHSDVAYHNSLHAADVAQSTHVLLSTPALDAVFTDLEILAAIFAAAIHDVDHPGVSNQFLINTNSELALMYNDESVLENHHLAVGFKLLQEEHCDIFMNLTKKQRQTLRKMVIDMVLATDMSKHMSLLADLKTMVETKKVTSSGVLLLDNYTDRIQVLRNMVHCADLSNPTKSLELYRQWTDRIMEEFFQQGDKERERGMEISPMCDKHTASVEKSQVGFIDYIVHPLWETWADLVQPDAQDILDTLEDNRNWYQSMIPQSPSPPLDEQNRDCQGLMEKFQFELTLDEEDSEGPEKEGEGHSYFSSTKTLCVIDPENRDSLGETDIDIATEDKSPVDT", "assay": "qHTS Assay for Inhibitors of PDE-IV (AID 607; active = well fitted activation curve with a large enough effect in the main read-out, with a control signal flat, not every such curve was filed as active; note: % of control where 0% means no effect)", "conditions": "HEK293 ACTOne CNG channel cells, membrane potential fluorescence; series mostly up to 22.9 µM; activation (PDE inhibition): at the top concentration", "procedure,_shortened": "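The readout is membrane depolarisation from a cAMP-sensing CNG channel, detected with a potential dye at ex 535/em 590. Cells were HEK293-derived (endogenous PDE-IV) at 1000 cells/well, titrated up to 22.9 uM final.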"}
{"compound": "CN(C)C(=O)Oc1cccc([N+](C)(C)C)c1", "Potency": "inactive"}
{"compound": "c1cc(CN2CCCCC2)cc(OCCCNc2nc3ccccc3s2)c1", "activation (PDE inhibition)": "12.7% (inactive)"}
{"compound": "CCO/C([O-])=N/c1c[n+](N2CCOCC2)no1", "Potency": "inactive"}
{"compound": "COc1cc(Cc2cnc(N)nc2N)cc(OC)c1OC", "Potency": "inactive"}
{"compound": "CC1=NS(=O)(=O)c2cc(Cl)ccc2N1", "Potency": "inactive"}
{"compound": "CCCOc1ccccc1-c1nc2n[nH]nc2c(=O)[nH]1", "Potency": "inactive"}
{"compound": "CN1CCN(C2=Nc3ccccc3Oc3ccc(Cl)cc32)CC1", "Potency": "inactive"}
{"compound": "COc1ccc(CN(CCN(C)C)c2ccccn2)cc1", "Potency": "inactive"}
{"compound": "FC(F)(F)c1ccccc1-n1ccnc1", "activation (PDE inhibition)": "-15.9% (inactive)"}
{"compound": "CCCCCCCC/C=C\\CCCCCCCC(=O)NCc1ccc(O)c(OC)c1", "activation (PDE inhibition)": "7.77% (inactive)"}
{"compound": "CC(=O)Nc1nnc(S(N)(=O)=O)s1", "Potency": "inactive"}
{"compound": "CN/C(=C\\[N+](=O)[O-])NCCSCc1ccc(CN(C)C)o1", "Potency": "inactive"}
{"test_system": "not listed separately", "assay": "Cellular Toxicity (caspase-3) HepG2 (AID 654);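 note: cells exposed to compound for 16 hours before reading; 0% = DMSO alone and 100% = caspase signal from 100 µM tamoxifen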", "conditions": "HepG2 caspase-3 activation, luminescence, 0% = DMSO only, 100% = tamoxifen; series mostly up to 92.2 µM; caspase-3 activation: at the top concentration", "procedure,_shortened": "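qHTS, HepG2, 1500 cells/well, complete medium; cpd 16 h 37 °C; Caspase-Glo 3/7, 20 min RT; lum. Norm: DMSO vs 100 uM tamoxifen; AC50 Hill fit.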"}
{"compound": "CN=C(NC#N)NCCSCc1nc[nH]c1C", "caspase-3 activation": "-0.287% (inactive)"}
{"compound": "NC(=Nc1ccccc1)Nc1ccccc1", "caspase-3 activation": "0.774% (inactive)"}
{"compound": "CCCCNC(=O)NS(=O)(=O)c1ccc(C)cc1", "caspase-3 activation": "-0.891% (inactive)"}
{"compound": "NC(=O)N1c2ccccc2C=Cc2ccccc21", "caspase-3 activation": "0.0642% (inactive)"}
{"compound": "Nc1ncn([C@@H]2O[C@H](CO)[C@@H](O)[C@H]2O)c(=O)n1", "caspase-3 activation": "-1.16% (inactive)"}
{"compound": "COc1cc(Cc2cnc(N)nc2N)cc(OC)c1OC", "caspase-3 activation": "-0.706% (inactive)"}
{"compound": "CCCCOCCOCCOCc1cc2c(cc1CCC)OCO2", "caspase-3 activation": "-0.339% (inactive)"}
{"compound": "COc1ccc(CN(CCN(C)C)c2ccccn2)cc1", "caspase-3 activation": "1.22% (inactive)"}
{"compound": "O=c1[nH]c(=O)n([C@H]2C[C@H](O)[C@@H](CO)O2)cc1Br", "caspase-3 activation": "-0.154% (inactive)"}
{"test_system": "not listed separately", "assay": "Cellular Toxicity (caspase-3) Jurkat (AID 655);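 note: cells exposed to compound for 16 h at 37 °C before reading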; note: potency is the fitted concentration of half-maximal effect", "conditions": "Jurkat caspase-3 activation, luminescence; series mostly up to 92.2 µM; caspase-3 activation: at the top concentration", "procedure,_shortened": "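Luminescent Caspase-Glo 3/7 read-out (20 min, room temperature) after 16 h compound treatment at 37 C of 5000 Jurkat cells per well. AC50 derived by Hill-equation fitting, scaled between DMSO basal and 100 uM tamoxifen stimulation.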"}
{"compound": "CN=C(NC#N)NCCSCc1nc[nH]c1C", "caspase-3 activation": "-1.6% (inactive)"}
{"compound": "NC(=Nc1ccccc1)Nc1ccccc1", "caspase-3 activation": "2.91% (inactive)"}
{"compound": "CCCCNC(=O)NS(=O)(=O)c1ccc(C)cc1", "caspase-3 activation": "2.8% (inactive)"}
{"compound": "NC(=O)N1c2ccccc2C=Cc2ccccc21", "caspase-3 activation": "1.14% (inactive)"}
{"compound": "Nc1ncn([C@@H]2O[C@H](CO)[C@@H](O)[C@H]2O)c(=O)n1", "Potency": "2000 nM (active)"}
{"compound": "COc1cc(Cc2cnc(N)nc2N)cc(OC)c1OC", "caspase-3 activation": "-0.542% (inactive)"}
{"compound": "CCCCOCCOCCOCc1cc2c(cc1CCC)OCO2", "caspase-3 activation": "0.416% (inactive)"}
{"compound": "COc1ccc(CN(CCN(C)C)c2ccccn2)cc1", "caspase-3 activation": "1.54% (inactive)"}
{"compound": "O=c1[nH]c(=O)n([C@H]2C[C@H](O)[C@@H](CO)O2)cc1Br", "caspase-3 activation": "7.77% (inactive)"}
{"test_system": "not listed separately", "assay": "Cellular Toxicity (caspase-3) HUV-EC-C (AID 656)", "conditions": "HUV-EC-C cells, caspase-3 activation (apoptosis), vehicle = 0, 100 µM tamoxifen = 100%; series mostly up to 92.2 µM; caspase-3 activation: at the top concentration", "procedure,_shortened": "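Luminescent Caspase-Glo 3/7 readout after 16 h, 37 °C compound exposure of HUV-EC-C endothelial cells, 1000 per well, complete medium. AC50 derived by Hill fitting, with DMSO as baseline and 100 uM tamoxifen as full activation.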"}
{"compound": "Nc1nc(N)c2nc(-c3ccccc3)c(N)nc2n1", "caspase-3 activation": "4.33% (inactive)"}
{"compound": "CN=C(NC#N)NCCSCc1nc[nH]c1C", "caspase-3 activation": "5.28% (inactive)"}
{"compound": "COC(=O)[C@H]1[C@H]2C[C@@H]3c4[nH]c5cc(OC)ccc5c4CCN3C[C@H]2C[C@@H](OC(=O)c2cc(OC)c(OC)c(OC)c2)[C@@H]1OC", "caspase-3 activation": "10% (inactive)"}
{"compound": "NC(=Nc1ccccc1)Nc1ccccc1", "caspase-3 activation": "-3.25% (inactive)"}
{"compound": "CCCCNC(=O)NS(=O)(=O)c1ccc(C)cc1", "caspase-3 activation": "12.1% (inactive)"}
{"compound": "NC(=O)N1c2ccccc2C=Cc2ccccc21", "caspase-3 activation": "4.7% (inactive)"}
{"compound": "Nc1ncn([C@@H]2O[C@H](CO)[C@@H](O)[C@H]2O)c(=O)n1", "caspase-3 activation": "2.15% (inactive)"}
{"compound": "COc1cc(Cc2cnc(N)nc2N)cc(OC)c1OC", "caspase-3 activation": "-4.42% (inactive)"}
{"compound": "CCCCOCCOCCOCc1cc2c(cc1CCC)OCO2", "caspase-3 activation": "7.42% (inactive)"}
{"compound": "COc1ccc(CN(CCN(C)C)c2ccccn2)cc1", "caspase-3 activation": "1.08% (inactive)"}
{"compound": "O=c1[nH]c(=O)n([C@H]2C[C@H](O)[C@@H](CO)O2)cc1Br", "caspase-3 activation": "1.57% (inactive)"}
